Targets with a hit are over-represented here; the source holds about 8,800 in all. About 0.5% of all pairs of compound and target were hits. Unmarked numbers belong to inactive results.
Columns and labels:
Experiment in all cases: log2 fold change, soluble protein after heating vs DMSO (PISA); higher = thermal stabilisation; K562 lysate, 10 uM; active = over 0.2 and 3.5 SD of the protein, either way, in both replicates (recomputed)
[1] = compound: C#Cc1cccc(Nc2ncnc3cc(OCCOC)c(OCCOC)cc23)c1 [erlotinib]
Outline: (§1)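 K562 pellets were dounce-homogenised in PBS pH 7.4 containing 1 mM MgCl2, and the crude extract, at 1 mg/mL protein, was exposed to 10 μM compound for 30 min. Aliquots were heated for 3 min across 48°C-58°C, pooled, brought to 0.5% NP-40 at 4°C and spun at 21,000xg for 90 min, with the supernatant taken as soluble protein. TMTpro 16plex LC-MS/MS with equalised channel sums quantified that protein. Values are log-two fold changes in thermal stability relative to solvent controls, taken from duplicates.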

[2] = compound: C/C(=N\NC(=O)C1=CC(=CC=C1)S(=O)(=O)N2CCOCC2)/C3=C(C=CC(=C3)Cl)O
Outline: as §1

[3] = compound: C1=CC(=CC=C1C2=NC3=C(N2)C=C(C=C3)C(=O)N)OC4=CC=C(C=C4)Cl
Outline: as §1

[4] = compound: C1=CC2=C(C=CC(=C2)/C=C\3/C(=O)NC(=NCC4=CC=CS4)S3)N=C1
Outline: as §1

[5] = compound: C1=CC2=NC=CN=C2C=C1/C=C/3\C(=O)NC(=O)S3
Outline: as §1

[6] = compound: C1=CC=C(C=C1)C2=NC(=C(N2)C3=CC=NC=C3)C4=CC(=C(C=C4)Cl)O
Outline: as §1

[7] = compound: C1=CC=C2C(=C1)C3=NNC4=CC=CC(=C43)C2=O
Outline: as §1

[8] = compound: C1CCN(C1)C(=O)NC2=CC=CC(=C2)NC3=NC=C(C(=N3)NCCC4=CN=CN4)Br
Outline: as §1

[9] = compound: C1CN(CCC1(CC2=CC=C(C=C2)Cl)N)C3=NC=NC4=C3C=CN4
Outline: as §1

[10] = compound: C1COCCN1CCN2C3=CC=CC=C3N=C2NC(=O)C4=CC(=CC=C4)[N+](=O)[O-] [IRAK-1-4 Inhibitor I]
Outline: as §1

[11] = compound: C=CC(=O)N1CCC[C@@H](n2nc(-c3ccc(Oc4ccccc4)cc3)c3c(N)ncnc32)C1 [ibrutinib]
Outline: as §1

[12] = compound: CC(=O)c1cnc2ccc(-c3cc(Cl)c(O)c(Cl)c3)nc2c1N[C@H]1CC[C@H](CN(C)C)CC1
Outline: as §1

[13] = compound: CC(C)(C)Cn1c(N)nc2ccc(-c3[nH]c(C(C)(C)C)nc3-c3ccc(F)cc3)nc21 [ralimetinib]
Outline: as §1

[14] = compound: CC(C)(O)CC(=O)NCCn1ccc2ncnc(Nc3ccc(Oc4cccc(C(F)(F)F)c4)c(Cl)c3)c21
Outline: as §1

[15] = compound: CC(C)C1=C2N=C(C=C(N2N=C1)NCC3=CC=CC=C3)NCCCCCCN
Outline: as §1

[16] = compound: CC1=C(C2=C(C=C1)C(=O)C3=CC=CC=C3N2CCCN)C
Outline: as §1

[17] = compound: CC1=C(C=C(C=C1)NC(=O)C2=CC(=CC=C2)C(C)(C)C#N)NC3=CC4=C(C=C3)N=CN(C4=O)C
Outline: as §1

[18] = compound: CC1=C(C=C(C=C1)NC(=O)C2=CC(=CC=C2)N(C)C)NC(=O)C3=CC=C(C=C3)O
Outline: as §1

[19] = compound: CC1=CC=C(C=C1)SC2=C3C=C(SC3=CN=C2)C(=O)N
Outline: as §1

[20] = compound: CC1=C(C(CC(=O)N1)C2=CC=C(C=C2)C(F)(F)F)C(=O)NC3=C(C=C4C(=C3)C=NN4)F
Outline: as §1

Sequence of UniProt Q9UGL1 (Q9UGL1 whole entry, looked up): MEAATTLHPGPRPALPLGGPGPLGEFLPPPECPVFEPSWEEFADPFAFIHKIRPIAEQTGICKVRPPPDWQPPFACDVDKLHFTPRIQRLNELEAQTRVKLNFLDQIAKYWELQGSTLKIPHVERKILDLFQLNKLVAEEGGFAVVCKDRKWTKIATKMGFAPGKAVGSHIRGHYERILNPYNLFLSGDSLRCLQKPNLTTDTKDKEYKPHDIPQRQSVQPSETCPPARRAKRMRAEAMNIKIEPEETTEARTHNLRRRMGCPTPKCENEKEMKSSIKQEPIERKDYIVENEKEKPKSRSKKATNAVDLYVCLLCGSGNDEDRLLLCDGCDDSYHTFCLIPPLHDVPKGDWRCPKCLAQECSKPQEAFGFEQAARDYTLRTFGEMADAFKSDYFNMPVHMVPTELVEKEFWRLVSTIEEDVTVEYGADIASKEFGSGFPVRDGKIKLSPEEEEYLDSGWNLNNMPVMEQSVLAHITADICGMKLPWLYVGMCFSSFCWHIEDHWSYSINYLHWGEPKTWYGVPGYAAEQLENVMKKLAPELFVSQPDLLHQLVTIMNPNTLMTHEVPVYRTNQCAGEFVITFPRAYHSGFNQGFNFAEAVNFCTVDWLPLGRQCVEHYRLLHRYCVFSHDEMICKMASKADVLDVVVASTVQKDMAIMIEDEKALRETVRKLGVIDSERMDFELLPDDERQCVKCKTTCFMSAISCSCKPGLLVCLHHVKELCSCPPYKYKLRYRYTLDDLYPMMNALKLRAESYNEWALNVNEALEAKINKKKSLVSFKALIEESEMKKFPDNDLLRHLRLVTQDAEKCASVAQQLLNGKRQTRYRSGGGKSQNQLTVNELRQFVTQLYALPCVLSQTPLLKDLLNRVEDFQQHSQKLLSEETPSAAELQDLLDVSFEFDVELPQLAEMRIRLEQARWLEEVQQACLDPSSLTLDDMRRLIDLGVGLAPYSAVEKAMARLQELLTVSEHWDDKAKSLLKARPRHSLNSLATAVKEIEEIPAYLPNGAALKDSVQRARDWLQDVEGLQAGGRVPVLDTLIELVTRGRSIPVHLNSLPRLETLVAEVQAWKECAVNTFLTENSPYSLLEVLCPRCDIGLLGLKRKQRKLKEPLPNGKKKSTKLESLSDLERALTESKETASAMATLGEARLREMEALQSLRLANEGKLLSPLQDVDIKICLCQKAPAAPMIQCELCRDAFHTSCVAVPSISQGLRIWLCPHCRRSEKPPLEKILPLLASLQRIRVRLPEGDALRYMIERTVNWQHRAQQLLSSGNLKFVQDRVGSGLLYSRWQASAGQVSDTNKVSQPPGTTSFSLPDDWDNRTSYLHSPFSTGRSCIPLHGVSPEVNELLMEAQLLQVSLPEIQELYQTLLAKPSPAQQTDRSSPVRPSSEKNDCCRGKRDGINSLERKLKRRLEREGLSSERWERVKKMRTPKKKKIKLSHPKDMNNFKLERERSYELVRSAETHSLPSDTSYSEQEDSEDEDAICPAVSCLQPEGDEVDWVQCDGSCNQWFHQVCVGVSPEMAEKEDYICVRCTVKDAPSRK
Sequence of UniProt Q9HAV0 (Q9HAV0 whole entry, looked up): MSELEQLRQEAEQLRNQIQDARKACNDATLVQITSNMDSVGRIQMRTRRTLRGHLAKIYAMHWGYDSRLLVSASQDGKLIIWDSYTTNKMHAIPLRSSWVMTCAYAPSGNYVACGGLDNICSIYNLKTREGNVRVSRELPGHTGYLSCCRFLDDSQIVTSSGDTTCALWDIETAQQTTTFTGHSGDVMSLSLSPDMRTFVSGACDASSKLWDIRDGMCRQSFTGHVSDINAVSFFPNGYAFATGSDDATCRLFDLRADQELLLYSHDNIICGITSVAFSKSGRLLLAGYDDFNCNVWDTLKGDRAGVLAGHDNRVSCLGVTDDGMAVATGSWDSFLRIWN
Sequence of UniProt P52333 (P52333 whole entry, looked up): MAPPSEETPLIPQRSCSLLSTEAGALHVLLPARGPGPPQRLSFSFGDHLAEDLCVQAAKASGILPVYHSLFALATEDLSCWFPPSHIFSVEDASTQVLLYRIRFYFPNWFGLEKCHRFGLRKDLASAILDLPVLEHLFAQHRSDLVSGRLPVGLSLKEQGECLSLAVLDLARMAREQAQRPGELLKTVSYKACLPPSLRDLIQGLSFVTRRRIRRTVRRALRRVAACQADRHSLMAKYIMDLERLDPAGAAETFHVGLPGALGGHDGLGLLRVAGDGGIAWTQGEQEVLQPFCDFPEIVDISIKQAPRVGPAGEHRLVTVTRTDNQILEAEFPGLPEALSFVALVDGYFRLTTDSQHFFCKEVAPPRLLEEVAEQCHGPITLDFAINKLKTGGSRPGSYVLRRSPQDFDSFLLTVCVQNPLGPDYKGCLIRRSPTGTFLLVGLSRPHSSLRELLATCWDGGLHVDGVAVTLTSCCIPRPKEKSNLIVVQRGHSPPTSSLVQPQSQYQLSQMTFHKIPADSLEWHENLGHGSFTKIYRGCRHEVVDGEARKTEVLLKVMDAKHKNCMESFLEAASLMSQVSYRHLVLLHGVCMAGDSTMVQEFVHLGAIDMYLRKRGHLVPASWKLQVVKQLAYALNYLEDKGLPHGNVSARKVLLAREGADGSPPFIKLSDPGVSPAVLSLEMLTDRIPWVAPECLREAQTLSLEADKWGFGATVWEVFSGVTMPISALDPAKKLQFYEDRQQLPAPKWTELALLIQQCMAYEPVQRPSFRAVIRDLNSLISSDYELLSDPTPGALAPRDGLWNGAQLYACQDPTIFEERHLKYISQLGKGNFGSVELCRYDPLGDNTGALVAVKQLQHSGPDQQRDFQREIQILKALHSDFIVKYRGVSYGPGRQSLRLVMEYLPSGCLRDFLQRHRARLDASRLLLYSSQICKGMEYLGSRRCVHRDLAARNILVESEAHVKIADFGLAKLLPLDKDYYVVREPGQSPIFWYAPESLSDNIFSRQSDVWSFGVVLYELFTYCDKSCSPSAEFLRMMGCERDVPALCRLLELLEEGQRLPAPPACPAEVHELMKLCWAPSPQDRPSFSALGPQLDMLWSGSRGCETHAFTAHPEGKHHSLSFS
Sequence of UniProt Q9H079 (Q9H079 whole entry, looked up): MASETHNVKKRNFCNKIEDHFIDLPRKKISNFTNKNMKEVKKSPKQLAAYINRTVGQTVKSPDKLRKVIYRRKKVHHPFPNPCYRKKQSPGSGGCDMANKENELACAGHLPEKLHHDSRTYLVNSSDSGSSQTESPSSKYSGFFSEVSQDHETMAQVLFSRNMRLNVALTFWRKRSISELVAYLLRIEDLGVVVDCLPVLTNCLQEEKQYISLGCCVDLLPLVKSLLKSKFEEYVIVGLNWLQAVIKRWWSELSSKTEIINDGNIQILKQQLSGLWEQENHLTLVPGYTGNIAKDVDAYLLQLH
Sequence of UniProt P17096 (P17096 whole entry, looked up): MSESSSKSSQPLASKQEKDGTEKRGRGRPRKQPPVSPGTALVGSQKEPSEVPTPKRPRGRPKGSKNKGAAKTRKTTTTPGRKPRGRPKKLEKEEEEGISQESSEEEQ
Sequence of UniProt P22692 (P22692 whole entry, looked up): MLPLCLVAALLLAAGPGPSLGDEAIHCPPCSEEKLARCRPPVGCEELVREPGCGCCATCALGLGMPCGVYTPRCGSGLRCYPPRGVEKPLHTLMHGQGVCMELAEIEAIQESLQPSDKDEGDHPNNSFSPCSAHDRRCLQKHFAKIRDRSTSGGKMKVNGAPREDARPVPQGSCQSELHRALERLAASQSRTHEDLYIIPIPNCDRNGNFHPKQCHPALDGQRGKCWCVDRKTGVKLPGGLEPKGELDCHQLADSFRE
Sequence of UniProt Q9H9Y4 (Q9H9Y4 whole entry, looked up): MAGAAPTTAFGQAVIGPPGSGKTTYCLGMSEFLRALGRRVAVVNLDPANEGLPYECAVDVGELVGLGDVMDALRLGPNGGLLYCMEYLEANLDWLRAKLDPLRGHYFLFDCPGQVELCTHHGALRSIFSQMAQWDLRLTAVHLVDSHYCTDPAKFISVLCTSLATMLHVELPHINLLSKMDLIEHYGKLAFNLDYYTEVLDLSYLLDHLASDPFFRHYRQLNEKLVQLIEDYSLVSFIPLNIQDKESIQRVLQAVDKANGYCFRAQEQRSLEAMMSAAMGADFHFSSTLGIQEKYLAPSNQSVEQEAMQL
Sequence of UniProt Q9Y6M1 (Q9Y6M1 whole entry, looked up): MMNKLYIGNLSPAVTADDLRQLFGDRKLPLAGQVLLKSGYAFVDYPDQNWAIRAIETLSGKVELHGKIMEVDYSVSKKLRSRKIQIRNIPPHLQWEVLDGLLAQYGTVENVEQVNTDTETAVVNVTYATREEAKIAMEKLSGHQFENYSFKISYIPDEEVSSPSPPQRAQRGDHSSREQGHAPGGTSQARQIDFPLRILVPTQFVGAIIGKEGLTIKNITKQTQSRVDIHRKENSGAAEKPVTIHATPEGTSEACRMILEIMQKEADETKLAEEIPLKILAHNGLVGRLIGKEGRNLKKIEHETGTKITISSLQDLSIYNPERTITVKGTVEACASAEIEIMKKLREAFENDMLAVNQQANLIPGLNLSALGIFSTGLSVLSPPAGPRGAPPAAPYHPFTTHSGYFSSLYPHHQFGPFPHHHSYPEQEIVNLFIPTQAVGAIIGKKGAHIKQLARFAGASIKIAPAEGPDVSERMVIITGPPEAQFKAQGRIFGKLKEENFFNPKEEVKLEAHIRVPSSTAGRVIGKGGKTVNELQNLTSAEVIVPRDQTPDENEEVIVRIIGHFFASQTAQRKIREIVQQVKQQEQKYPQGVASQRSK

Target	log2 fold change [1]	log2 fold change [2]	log2 fold change [3]	log2 fold change [4]	log2 fold change [5]	log2 fold change [6]	log2 fold change [7]	log2 fold change [8]	log2 fold change [9]	log2 fold change [10]	log2 fold change [11]	log2 fold change [12]	log2 fold change [13]	log2 fold change [14]	log2 fold change [15]	log2 fold change [16]	log2 fold change [17]	log2 fold change [18]	log2 fold change [19]	log2 fold change [20]
KDM5B isoform 2 (UniProt Q9UGL1)	0.07	0.03	0.006	-0.021	0.031	0.012	-0.074	-0.035	0.099	0.011	-0.075	-0.046	-0.083	-0.165	-0.072	-0.129	-0.016	-0.095	-0.098	–
JAK3 (UniProt P52333)	–	0.037	–	-0.075	-0.041	–	0.23	–	–	–	0.076	0.056	–	–	–	–	-0.016	–	0.078	–
KATNBL1 (UniProt Q9H079)	-0.012	0.009	-0.02	0.064	–	–	-0.001	0.045	-0.687 (active)	–	–	-0.002	–	–	0.156	-0.002	0.082	–	-0.025	-0.029
GPN2 (UniProt Q9H9Y4)	-0.022	0.089	0.032	0.043	–	-0.041	-0.056	-0.241 (active)	-0.062	-0.027	–	-0.022	0.12	0.028	-0.042	0.025	0.067	0.057	0.019	0.036
IGFBP4 (UniProt P22692)	0.06	–	0.025	–	0.218	-0.033	–	–	–	0.016	0.035	0.169	0.012	-0.087	-0.029	0.236	0.123	0.037	-0.139	-0.021
HDAC3 (UniProt E7ESJ6)	–	–	–	–	–	–	–	–	–	–	–	-0.107	–	–	–	–	–	–	-0.004	–
IGF2BP2 isoform 6 (UniProt Q9Y6M1)	–	–	–	–	–	–	–	–	–	–	–	-0.031	–	–	–	–	–	–	-0.016	–
H3-3A (UniProt P84243)	0.038	0.001	0.048	-0.033	-0.055	–	0.056	-0.053	-0.315 (active)	–	0.042	-0.047	–	–	0.013	–	-0.034	–	-0.086	–
HTT (UniProt P42858)	0.018	-0.051	-0.067	0.037	0.032	-0.041	-0.138	-0.04	-0.05	-0.027	0.11	–	0.065	0.008	-0.032	-0.032	0.035	0.04	–	0.047
IMPDH2 (UniProt H0Y4R1)	–	-0.014	–	0.023	-0.118	-0.155	-0.029	0.099	0.076	0.037	-0.025	-0.047	-0.069	-0.112	–	0.032	-0.04	0.062	0.032	-0.019
GNB4 (UniProt Q9HAV0)	-0.017	–	0.067	–	-0.049	-0.057	–	-0.035	-0.005	-0.024	-0.104	-0.071	0.009	-0.026	0	-0.036	0.073	0.084	0.202	-0.05
HMGA1 isoform 2 (UniProt P17096)	0.042	–	-0.043	–	–	0.022	–	–	–	0	–	0.053	-0.122	0.088	-0.029	-0.229	-0.034	0.054	0.01	0.047

— the supplement of paper PMC10849652
